CHX counter: affects cycloheximide protein synthesis inhibition readout, counter-screen. 12% of 300,000 active. max response, %. cell reporter, cycloheximide protein synthesis inhibition counterscreen; in the data active = max response mostly above about 13%, no sharp cut-off; inactive = mostly below about 14%; note: read at 38.3 µM for the half of the compounds with a filed dose; 0% is about no effect
LASV entry inh: inhibitors of Lassa virus binding or cell entry | AID 540256 | Potency, µM (top dose mostly 37.9 µM), for the others: top-dose activity change, negative = inhibition, hits mostly inhibitors | Lassa virus pseudotype entry inhibition, cell reporter | 1.2% of 300,000 active; calls by dose curve; tested in HEK293 cells; note: potency is the fitted concentration of half-maximal effect; % is set by controls: 0 for no effect and ±100 for the full control effect; nearly all actives have a fitted effect of over 50% in size
Shiga toxin inh: blocks Shiga toxin action in Vero cells; 9.2% of 290,000 active; AID 2315; Vero cells, Shiga toxin protein synthesis inhibition reporter; inhibition, % at 38.7 µM; in the data active = inhibition mostly above about 28%, no sharp cut-off; inactive = mostly below about 43%; note: 0% is about no effect
MARV entry inh: Marburg virus entry inhibition | Marburg virus pseudotyped entry inhibition, cell reporter | Potency, µM (top dose mostly 37.8 µM), for inactives: at the top dose activity change, negative = inhibition, usual class: inhibitors | 1.8% of 300,000 active; calls by dose curve; tested in HEK293 cells; note: potency is the fitted concentration of half-maximal effect; % is set by controls: 0 for no effect and ±100 for the full control effect
Pf growth 48h: inhibits P. falciparum growth in the first generation, 48 h; 5.9% of 310,000 active; P. falciparum luciferase growth in erythrocytes, 48 h; Potency, µM (doses to about 28.7 µM), inactives show at the top dose activity change, negative = inhibition, hits mostly inhibitors; note: potency is the fitted concentration of half-maximal effect; % is set by controls: 0 for no effect and ±100 for the full control effect
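Luciferase-expressing P. falciparum in infected erythrocytes (2% hematocrit, 0.1% parasitemia final) in RPMI 1640/0.5% Albumax were exposed to compound for 48 hours at 37 C, 5% CO2; growth read as luminescence.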
Pf growth 96h: P. falciparum growth inhibition at 96 hours; P. falciparum luciferase reporter growth, 96 h; Potency, µM (highest dose often 28.7 µM), without a hit: at the top dose activity change, negative = inhibition, hits mostly inhibitors; 6.9% of 320,000 active; note: potency is the fitted concentration of half-maximal effect; % is set by controls: 0 for no effect and ±100 for the full control effect
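Luminescence readout: decreased luciferase signal marks inhibited growth of reporter-expressing P. falciparum in infected red cells (2% hematocrit, 0.05% parasitemia final), exposed to compound two generations (96 h, 37 C, 5% CO2).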
Active calls of the source: *; ? = inconclusive; . = no result given; [ ] = remark or other dose. An excerpt weighted towards active compounds, which were near 19% of everything screened. Unless noted, calls come from the whole dose curve; as a rule, active = well fitted inhibition curve with a large enough effect; inconclusive = small, poorly fitted or top-dose-only effect, or another doubt; inactive = no such curve, though single readings can be large or run the other way.

SMILES	CHX counter	LASV entry inh	Shiga toxin inh	MARV entry inh	Pf growth 48h	Pf growth 96h
Cc1ccc(N(CC(=O)NC(C)C)C(=O)CCC(=O)Nc2ccccn2)cc1	1	1%	-5	12%	21%	3.7µM*
CC(NC(=O)c1ccncc1)c1ccc(Cl)cc1Cl (stereo not drawn)	-6	15%[46.1 µM]	-10	?	-1%	7%
CC(=O)c1cccc(CN2CCC(CO)(CCOc3ccccc3)CC2)c1	5	.	7	.	-21%	?
COc1ccc(/C=N/Nc2ccc(C(=O)O)cc2)cc1OC	27*	.	43	.	187%	314%
O=C(c1ccccc1)C1C(c2ccccc2)C1[N+](=O)[O-] (stereo not drawn)	-2	17%	20	?	4%	17%
N/C(=N\OC(=O)c1cccs1)c1cccc([N+](=O)[O-])c1	36*	?	85*	?	219%	130%
CCC(C(=O)O)n1c(C(F)(F)F)nc2ccccc21 (stereo not drawn)	-2	1%	3	0%	-24%	?
CCOC(=O)CNC(=O)c1cc(-c2ccc3c(c2)OCCO3)oc1C	44*	-16%	63*	15%	2%	-86%
O=C1c2ccccc2C(Nc2ccc(S(=O)(=O)N3CCOCC3)cc2)N1c1ccccn1 (stereo not drawn)	-2	.	-8	.	.	7.4µM*
COC(=O)C1=C(Nc2ccc(C)cc2)C=C(C)C(C(=O)OC)C1c1cccc(OC)c1 (stereo not drawn)	10	?	38	?	2.6µM*	1.7µM*
COC(=O)CC1=NC(=O)CS1	-1	5%	-8	12%	24%	-1%
Cc1cccc(NC(=O)c2c(O)c3ccccc3n(C)c2=O)c1	25*	.	.	.	125%	-11%
C=CCn1c(O)c(C(C)=NCCN2CCCCC2)c(=O)[nH]c1=O	-3	13%	-16	0%	.	8%
N#Cc1ccc(OCC(=O)Nc2cc(S(=O)(=O)N3CCCCC3)ccc2N2CCCCC2)cc1	-1	15%	-12	8%	1%	?
COc1ccc(C(=O)C[n+]2cccc(Br)c2)cc1	9.7*	24%	33	?	?	-17%
Oc1c(N=Nc2ccc(F)cc2)ccc2ccccc12	34*	?	.	?	122%	11%
Cc1ccccc1OC(C)C(=O)NCCCN1CCOCC1 (stereo not drawn)	-4	.	-7	.	3%	?
CCCn1c2c(c(=N)c3c1CCC3)CCC2	0	-7%	4	?	0.37µM*	?
O=C(Nc1cccc(F)c1)c1c(O)c2ccccc2[nH]c1=O	23*	?	.	0%	60%	?
CCCN1CCC(CCOc2ccccc2)(C(=O)OCC)CC1	-2	.	-4	.	3%	?
Cc1ccoc1C(=O)NCCNc1ccc(Cl)cc1[N+](=O)[O-]	14*	5%	27	?	25%	?
O=C(COC(=O)Cn1cnc2ccccc21)NCc1ccc(F)cc1	-4	.	-15	.	31%	27%
CCCCOCN(C(=O)CCl)c1c(CC)cccc1CC	-1	.	16	.	.	.
C=CCn1c(C(O)c2ccccc2)nc2ccccc21 (stereo not drawn)	16*	4%	.	7%	31%	-23%
Cc1ccc(CCNC(=O)c2cc3c(-c4ccccc4F)nn(C)c3s2)cc1	.	-6%[46.1 µM]	.	23%[46.1 µM]	.	.
SMILES	CHX counter	LASV entry inh	Shiga toxin inh	MARV entry inh	Pf growth 48h	Pf growth 96h
O=c1cc(-c2ccc(F)cc2)nc(SCc2nc(-c3cccc(Cl)c3)no2)[nH]1	.	5%[46.1 µM]	.	.	.	.
CCN(Cc1cc(=O)[nH]c2ccccc12)C(=O)C(C)C	-2	-13%	3	-11%	80%	27%
O=C(O)CC1OCC=C2CN3CCC45c6ccccc6NC4C1C2CC35 (stereo not drawn)	-1	.	-15	.	-8%	0%
COc1ccc(-c2nc(NC(=O)c3[nH]c(C)c(C(C)=O)c3C)sc2C)cc1	8	-2%	68*	?	-27%	?
CCn1c(O)c(/C=C2\C=Nc3ccccc32)sc1=Nc1ccc(C)cc1	-2	?	32	?	?	-4%
CCCOc1cc(NCc2ccccc2)c2ncn(C(C)C)c2c1	.	.	.	.	8.3µM*	2.6µM*
CC(=O)Nc1ccc(S(=O)(=O)Nc2ccc(NC(=O)c3ccco3)cc2)cc1	3	2%	17	6%	-4%	.
O=C(NC(=S)Nc1ccccn1)c1cccc([N+](=O)[O-])c1	43*	?	76*	?	-15%	-17%
c1cc(CSc2nnc(-c3ccc4c(c3)OCO4)o2)ccn1	44*	?	88*	?	76%	-8%
CCCCn1c(O)c(/C(CC)=N/N2CCCCC2c2cccnc2)c(=O)[nH]c1=S (stereo not drawn)	-7	?	-1	?	9.3µM*	2.9µM*
COC(=O)Cn1ncn2c(cc3oc(C)cc32)c1=O	40*	18%	76*	-14%	121%	22%
O=C(NCc1ccc(Cl)cc1)C1CCN(c2nn3cc(-c4ccc(F)cc4)nc3s2)CC1	.	1%[46.1 µM]	.	.	.	.
Cc1ccc(CSCC(=O)Nc2ccccc2C(=O)O)cc1	36*	.	47*	.	44%	2.1µM*
O=C(NCc1cnn(-c2ccccc2)c1)C1CCC(=O)N(C2CC2)C1 (stereo not drawn)	-2	-10%[46.1 µM]	-12	?	11%	5.2µM*
c1ccc(COc2ccc(-c3sc(Nc4ccccc4)n[n+]3-c3ccccc3)cc2)cc1	20*	.	35*	.	?	?
O=C(N/N=C\c1ccc(F)cc1)c1cc(OCC(F)(F)F)ccc1OCC(F)(F)F	-3	0%	-8	-15%	?	34%
Cc1cccc(Nc2nnc(SCC(=O)Nc3cccc(S(=O)(=O)N4CCCCC4)c3)s2)c1	29*	?	78*	?	29%	-16%
O=C(NC(=S)N1CCCc2ccccc21)c1ccc(Cl)cc1	52*	-11%	73*	0%	79%	10%
Cc1ccc(/C=N/NC(=O)c2nnn(-c3nonc3N)c2CSc2ccc(Cl)cc2)cc1	-4	.	-10	.	-12%	?
Cc1ccc([N+](=O)[O-])cc1NC1CC(O)C(CO)O1 (stereo not drawn)	1	-3%	-5	27%	16%	3%
O=C(CCn1nc(-c2ccc(Cl)cc2)ccc1=O)NCCCN1CCCCCC1	-4	0%	5	1%	?	58%
O=C(Nc1cc(C(=O)N2CCCC2)ccc1N1CCCC1)c1ccccc1	-1	-1%	4	14%	18%	.
CCCCN(CC)CCNC(=O)c1cc2c(-c3ccccc3F)nn(C)c2s1	0	.	-4	0%	2.1µM*	22%
CCS(=O)(=O)CCSc1nc(C)cc(C)c1C#N	-4	?	-21	-28%	32%	.
